Screening data deposited in PubChem by several laboratories.
Most compounds without a hit are left out; they make up all but 3.2% or so of the library.
GDH-TPI counter: GDH-TPI coupling enzyme inhibitors, primary screen, artefact control for M. tuberculosis FBA inhibitor project, biochemical, absorbance, full deck; AID 588335, 2011; inhibition, % at 4.8 µM; actives 1.2% (n = 360,000); GDH-TPI coupled enzyme counterscreen, NADH absorbance; in the data active = inhibition above about 30%;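 also: 0% = DMSO wells and 100% = wells lacking the enzyme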
SSB-PriA inh: inhibitors of Klebsiella pneumoniae PriA binding to SSB C-terminal tail, primary screen, biochemical, AlphaScreen; AlphaScreen SSBct-PriA binding, biotinylated peptide; inhibition, % at 33 µM; AID 1272365, 2023; actives 0.6% (n = 430,000); PriA–SSB C-terminal tail interaction (Klebsiella pneumoniae); in the data active = inhibition mostly above about 37%, no sharp cut-off; inactive = mostly below about 20%;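 also: plate controls were negative control peptide for no effect and reference peptide for full effect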
Mtb FBA inh: Mtb FBA enzyme inhibitors, primary screen, biochemical, fluorescence, strain H37Rv | Fructose-bisphosphate aldolase (Mycobacterium tuberculosis (strain ATCC 25618 / H37Rv)), … | purified M. tuberculosis FBA, fluorescence read-out | inhibition, % at 1 µM | actives 2.3% (n = 360,000) | AID 588726, 2011; in the data active = inhibition above about 27%;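 also: 0% = vehicle and 100% = reference inhibitor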
Target sequence (P9WQA3 whole entry, looked up): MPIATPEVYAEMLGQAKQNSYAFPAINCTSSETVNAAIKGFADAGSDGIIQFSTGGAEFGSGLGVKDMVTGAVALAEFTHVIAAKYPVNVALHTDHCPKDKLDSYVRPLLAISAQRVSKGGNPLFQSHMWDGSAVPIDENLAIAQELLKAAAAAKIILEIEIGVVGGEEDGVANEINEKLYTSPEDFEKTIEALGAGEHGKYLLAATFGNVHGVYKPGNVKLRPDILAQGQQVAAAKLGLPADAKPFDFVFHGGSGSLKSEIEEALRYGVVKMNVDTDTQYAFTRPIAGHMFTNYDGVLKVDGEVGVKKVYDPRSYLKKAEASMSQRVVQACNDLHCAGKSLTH
Mtb UGM inh: M. tuberculosis UGM enzyme inhibitors, primary screen, biochemical, fluorescence polarization, single point; UDP-galactopyranose mutase (Mycobacterium tuberculosis (strain ATCC 25618 / H37Rv)), …; purified UGM, fluorescence polarization probe displacement; inhibition, % at 10 µM; actives 0.06% (n = 320,000); in the data active = inhibition above about 10%, passing the limit was not always enough; inconclusive = no clear call, values can overlap the other calls
Rv3671c protease: Rv3671c serine protease inhibitors, primary screen, biochemical, fluorescence polarization, M. tuberculosis H37Rv | P9WHR9 | inhibition, % at 5.96 µM | actives 0.048% (n = 320,000) | AID 2606, 2010; in the data active = inhibition above about 38%;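 also: extracellular domain of Rv3671c used as enzyme; 0% = enzyme with DMSO and 100% = no enzyme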
Mtb bLac sens: beta-lactam sensitization of Mtb H37Rv, H37Rv | M. tuberculosis H37Rv growth with meropenem, percent inhibition | inhibition, % at 25 µM | actives 0.27% (n = 330,000); call rule not given here;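 also: growth measured after seven days incubation then overnight dye step; 0% = bacteria only wells and 100% = bacteria with antibiotic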
* marks the source's active call; other numbers are inactive results; i = inactive; ? = inconclusive; / = no result shown; + = active, no number.

SMILES | GDH-TPI counter | SSB-PriA inh | Mtb FBA inh | Mtb UGM inh | Rv3671c protease | Mtb bLac sens
Cc1cc2cc3c(=O)[nH]c(=O)nc-3n(CC(O)C(O)C(O)CO)c2cc1C (centres undefined) | 26 | -12 | 149* | / | / | /
CCOCCCn1c(=NC(C)=O)c(C#N)cc2c(=O)n3cccc(C)c3nc21 | 2 | -4 | + | 1 | 3 | -9
COc1ccc(CCNC(=O)Cn2c(C)cc(C)c(-c3nc(-c4ccccc4)no3)c2=O)cc1OC | / | 3 | / | / | / | /
O=C(O)c1ccc2c(c1)C(=O)N(c1ccc(Cl)cn1)C2=O | 5 | -4 | 2 | 2 | 6 | -2
Cc1ccc(/C=c2\sc3nc(-c4ccco4)nn3c2=O)o1 | 40* | / | -2 | 2 | 4 | -3
COc1ccc(/C=N/NC(=O)c2c(C)nc3ccccn23)cc1[N+](=O)[O-] | 38* | i | 1 | 0 | 0 | -10
O=C(C[C@H](NCc1ccco1)C(=O)O)Nc1ccc(Cl)cc1Cl | / | -19 | / | / | / | /
c1ccc(-c2nnc(-c3ccccn3)nc2NC2CCCCC2)cc1 | 18 | 101* | -2 | -2 | 3 | 82
Cc1noc(/C=C/N(C)C)c1S(=O)(=O)N1CCCC(C(=O)NC2CCCCC2)C1 (centres undefined) | 58* | -3 | -1 | 1 | -9 | -8
COc1ccccc1CCC(=O)Nc1ccc2c(c1)c(=O)n(C)n2-c1cccs1 | 8 | / | 1 | / | / | /
COc1cccc(OCC(=O)NCc2ccsc2)c1 | / | -9 | / | / | / | /
CN(C(=O)c1ccno1)c1nnc(-c2ccccn2)s1 | 22 | 42* | + | 1 | 3 | -5
COc1ccccc1/C=N/NC(=O)c1nnn(-c2nonc2N)c1-c1ccccc1 | 14 | / | -1 | 4 | -5 | -14
C=C(C)CSc1nc2nc(C)c(Br)cc2[nH]1 | 36* | / | 2 | 1 | 3 | 3
Cc1cc(C(F)(F)F)nc(CCNC(=O)c2cccc(N(C)C)c2)n1 | / | 3 | / | / | / | /
COc1cc(C(=O)Nc2nnc(SCC(=O)Nc3nc4ccccc4s3)s2)c([N+](=O)[O-])cc1OC | / | -6 | / | / | / | /
N#CCSc1ccc2nc(-c3ccccc3)cn2n1 | 22 | -8 | 134* | -1 | 0 | 2
Nc1[nH]c(=O)[nH]c(=O)c1N=Nc1cccc(Cl)c1 | 4 | -10 | -3 | -1 | -10 | 6
COc1cccc(-c2cc(C(=O)O)c3[nH]c(C)nc3n2)c1O | / | -7 | / | / | / | /
COc1cc(C=NNC(=O)CNC(=O)C(c2ccccc2)c2ccccc2)ccc1O | / | -15 | / | / | / | /
CN(C)c1ccc(C=NN2C(=S)SC(C)(C)C2N(O)C(=O)Nc2ccc([N+](=O)[O-])cc2)cc1 (centres undefined) | / | 45* | / | / | / | /
COc1ccc(-c2cc3ccc(OCC(N)=O)cc3oc2=O)cc1OC | 32* | -16 | 2 | 3 | -12 | 7
Cc1cc(/C=C(\C#N)C(=O)NCc2ccccc2)cc(C)c1O | 7 | 4 | -14 | 0 | -8 | -10
NNC(=O)c1[nH]c2ccccc2c1-c1ccccc1 | -9 | 102* | 11 | 0 | 10 | 38
Cc1cc(O)c(NC(=O)c2ccc(-c3ccc(Cl)cc3)o2)cc1C | / | -10 | / | / | / | /
SMILES | GDH-TPI counter | SSB-PriA inh | Mtb FBA inh | Mtb UGM inh | Rv3671c protease | Mtb bLac sens
CN1CCc2c(sc3nc(SCC(=O)N4CCCCC4)n(-c4ccccc4)c(=O)c23)C1 | 39* | 7 | 21 | 0 | -3 | 23
CC1=CC(=C(C#N)C#N)C=C(C)N1CCN1CCNCC1 | 31* | 1 | -2 | -3 | 9 | -10
O=C1C(=O)N(CCO)C(c2ccc(Br)cc2)C1=C(O)c1ccccc1 (centres undefined) | / | -1 | / | / | / | /
O=C(c1cnc2ccccc2n1)N1CCN(c2ccc(C(F)(F)F)cn2)CC1 | 31* | 4 | -4 | 0 | 2 | 2
O=C(NCCn1ncccc1=O)c1ccccc1C(F)(F)F | / | -5 | / | / | / | /
COc1cc(N2CCCC2)c(OC)cc1/C=C(/C#N)c1ccc(Br)cc1 | -8 | 3 | -1 | 55* | 0 | -10
COc1ccc(S(=O)(=O)n2ccc(-c3cnc(-c4ccccc4)s3)n2)cc1 | 18 | -20 | 2 | 0 | -46 | -4
O=[N+]([O-])c1ccc(/C=N/n2cnc3ccccc32)s1 | 11 | / | -2 | 11* | -10 | 100
Cc1cccc(-n2ccc(=O)c(-c3nc(-c4ccc(OC(F)(F)F)cc4)no3)n2)c1 | / | -7 | / | / | / | /
Cc1ccc2nc(-c3ccncc3)c(Nc3ccccc3)n2c1 | 6 | -6 | 3 | 3 | -1 | -2
